DT40 TDP1 CPT – growth inhibition of DT40 Tdp1-/-;hTDP1 cells with camptothecin (screen for TDP1 inhibitors). AID 686979. chicken DT40 Tdp1-/-;hTDP1 cells + 20 nM CPT, ATP luminescence, 48 h. hit rate 12% among 420,000. Potency, µM (series often up to 46.2 µM), actives largely listed as inhibitors; further: nearly all actives have a fitted effect of over 55% in size
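Cell growth measured by CellTiter-Glo luminescence after a minimum 48 h, 37 C compound exposure with 20 nM CPT in Tdp1-knockout DT40 cells stably expressing hTDP1, seeded 400/well; qHTS titration format.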
TGFb inhibitor – TGF-b pathway inhibition | AID 588855 | HepG2 CAGA-GFP TGF-b/SMAD3 reporter, GFP fluorescence, 18 h; TGF-beta stimulated, 500 pg/mL final | hit rate 1.2% among 410,000 | Potency, µM (titrated, usually from 46.1 µM), most hits filed as inhibitors; further: nearly all actives have a fitted effect of over 65% in size
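Cell-based qHTS in HEPG2 carrying a CAGA-GFP Smad reporter; compounds added before 500 pg/mL final TGF-beta, 18 h incubation at 37 degrees C, GFP fluorescence quantified per cell by imaging cytometry.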
ATXN2 expr inh – ATXN2 expression inhibition; hit rate 0.72% among 360,000; HEK-293 ATXN2-luciferase reporter, luminescence, 24 h; AID 1745845; Potency, µM (top dose mostly 57 µM), usual class: inhibitors; further: nearly all actives have a fitted effect of over 55% in size
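qHTS (up to 57 uM final) was run with 24 h compound exposure of reporter cells at 37 °C. Each well was multiplexed: SteadyGlo luminescence measured ATXN2-luciferase expression after a fluorogenic Gly-Phe-AFC viability readout (25 uM final).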
S2 tox – reduces viability in counter-screen for ATXN expression inhibitors. S2 cells (HEK-293 line with an ATXN2-luciferase reporter) viability, CellTiter-Fluor protease fluorescence, 24 h. Potency, µM (titrated, usually from 56.7 µM), most hits filed as cytotoxic. hit rate 0.49% among 400,000; further: nearly all actives have a fitted effect of over 40% in size
TDP1 cell noCPT – qHTS for Inhibitors of human tyrosyl-DNA phosphodiesterase 1 (TDP1): qHTS in cells in absence of CPT. DT40 Tdp1-/- hTDP1 cells, no CPT, ATP luminescence, 48 h. hit rate 15% among 420,000. Potency, µM (highest dose often 46.2 µM), actives largely listed as inhibitors; further: nearly all actives have a fitted effect of over 55% in size
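Chicken DT40 Tdp1-/- cells stably complemented with human TDP1 were seeded at 400 cells/well with DMSO in place of 20 nM camptothecin. After compound pinning, cells grew at least 48 hr at 37 °C; viability read by CellTiter-Glo luminescence.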
HepG2 tox – kills HepG2 cells in TGF-b inhibitor counter-screen; HepG2 CAGA-GFP viability, ATP luminescence, 18 h; Potency, µM (doses to about 46.1 µM), most hits filed as cytotoxic; hit rate 0.76% among 410,000; AID 588856
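HepG2 CAGA-GFP cells (1000/well, DMEM with 1% FBS) received compound, then TGF-beta at 500 pg/mL final, and were incubated 18 hours at 37 degrees C. Viability was read by CellTiter-Glo luminescence. Media-only wells were set as complete cell-killing and DMSO as no toxicity.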
Hits are given with their value; - = inactive; ? = inconclusive; . = not tested or not shown; [ ] = remark or other dose. Most compounds without a hit are left out; they make up all but 17% or so of the library. The call rests on the fitted dose curve; in most records, active means well fitted curve in the direction sought with a large enough effect; inconclusive means small, poorly fitted or top-dose-only effect, or another doubt; inactive means no such curve, though single readings can be large; an effect the other way counts as inactive or inconclusive.

SMILES | DT40 TDP1 CPT | TGFb inhibitor | ATXN2 expr inh | S2 tox | TDP1 cell noCPT | HepG2 tox
Cc1ccc(C(=O)N2CCN(c3ccc(F)cc3)CC2)cc1S(=O)(=O)N1CCCCC1 | 29µM | - | - | - | 16µM | -
COc1ccc(S(=O)(=O)N(C)CC(=O)Nc2ccc(C(F)(F)F)cc2)cc1Cl | ? | - | - | - | ? | -
COc1ccc(CCN(C)c2ncnc3sccc23)cc1OC | ? | - | - | ? | - | -
COc1ccc(NC(=O)C[C@@H]2C(=O)N(Cc3ccccc3)CC2(C)C)cc1 | - | - | - | - | 21µM | -
CC1CCN(c2ccccc2NC(=O)c2ccc([N+](=O)[O-])o2)CC1 | ? | - | - | - | ? | -
CCOC(=O)c1ccccc1NC(=O)CSc1cc(C)[nH]c(=O)n1 | - | - | - | - | - | -
O=C(N/N=C/c1ccco1)c1cc(-c2ccccc2)n[nH]1 | ? | - | - | - | ? | -
N#Cc1nc(-c2ccc(F)cc2)oc1N1CCCC1 | 7.31µM | - | - | - | 20.6µM | -
CN1CCN(C(=O)C2=C[C@@H](c3csc4ccccc34)C[C@@H](OCc3ccc(CO)cc3)O2)CC1 | 21µM | - | - | - | 18µM | -
O=c1cc(CN2CCN(c3ccccc3F)CC2)c2cc3c(cc2o1)CCCC3 | ? | ? | - | - | ? | 17.8µM
Cc1cccc(NNC(=O)C2CCC2)c1 | - | - | . | - | - | -
O=C(c1cccs1)N1C[C@@H](O)[C@H](n2cc(-c3ccc(F)cc3)nn2)C[C@@H]1c1ccccc1 | 18µM | - | - | - | 16µM | -
Cc1c(C(=O)Nc2ccccc2)cnn1-c1ccccc1 | - | - | - | - | - | -
O=C(c1ccc(N2CCN(C(=O)c3ccccc3Br)CC2)cc1)c1cccc(F)c1 | 16.4µM | - | ? | - | 25.9µM | -
CC(Oc1cccc(Br)c1)C(=O)N1CCCN(C)CC1 (centres undefined) | - | - | - | - | - | -
CC(=O)c1cccc(OCc2cc(C(=O)N(C)C(C)c3ccccn3)no2)c1 (centres undefined) | ? | - | - | - | ? | -
CC1(Cc2ccc(OC(F)(F)F)cc2)C(=O)Nc2ccc(S(=O)(=O)NC3CCCCC3)cc21 (centres undefined) | ? | ? | ? | ? | ? | 11µM
CCN(CCn1cccn1)C(=O)c1cc(COc2cc(C)ccc2C)on1 | 18.4µM | - | - | - | ? | -
COc1ccc(/C=C/C(=O)N(Cc2ccccc2)c2ccccn2)cc1OC | - | - | . | - | - | -
COc1ccc2c(c1)CC(NC(=O)Nc1cc(Cl)ccc1OC)CO2 (centres undefined) | 23µM | - | . | . | ? | -
Cn1c(SCC(=O)Nc2ccc(F)cc2)nc2c([nH]c3ccccc32)c1=O | 18.4µM | - | - | - | ? | -
CCCCn1c(=N)n(CC(=O)O)c2ccccc21 | - | - | - | - | - | -
CC(CCc1ccccc1)NC(=O)Cn1ncc2c3ccccc3n(Cc3cccc(Cl)c3)c2c1=O (centres undefined) | ? | - | - | - | ? | -
O=S(=O)(c1ccccc1)N1CCN(c2nnc(-c3ccccc3)c3ccccc23)CC1 | 18µM | - | - | - | 15µM | -
COC(=O)c1ccc(-c2cc3onc(-c4ccccc4)c3c(=O)n2C)cc1 | 23.1µM | - | - | - | ? | -
SMILES | DT40 TDP1 CPT | TGFb inhibitor | ATXN2 expr inh | S2 tox | TDP1 cell noCPT | HepG2 tox
Cc1ccc(CNC(=O)CCCCCNC(=O)N2CCn3c2nc2ccccc23)cc1 | 18.4µM | - | - | - | ? | -
Cc1ccccc1CSc1nc2c([nH]c3ccccc32)c(=O)n1-c1ccccc1 | - | - | . | . | - | -
Oc1cccc(Nc2ncnc3c2oc2ccccc23)c1 | 12µM | - | - | - | ? | -
CCOC(=O)c1ccc2ncc(C(=O)OCC)c(NCc3ccco3)c2c1 | 14.6µM | - | - | - | 23.1µM | -
O=[N+]([O-])c1ccccc1/C=C/c1ccnc2ccccc12 | ? | - | . | . | 14µM | -
COc1cc(S(=O)(=O)N2CCOCC2)ccc1NC(=O)CSc1n[nH]c(=O)[nH]c1=O | - | - | - | - | - | -
COc1ccc(C)cc1NS(=O)(=O)c1cnc(N)nc1 | - | - | . | . | - | -
c1ccc(CSCc2nc3ccccc3[nH]2)cc1 | ? | - | - | - | ? | -
O=C(/C=C/c1cccs1)NC(=S)NNC(=O)c1ccccc1O | 5.17µM | - | ? | ? | 4.61µM | -
CC1=C(C(=O)OC(C)C)C(c2cccc([N+](=O)[O-])c2)C(C(=O)OC2CN(C(c3ccccc3)c3ccccc3)C2)=C(N)N1 (centres undefined) | ? | . | 31.6µM | 35.5µM | ? | .
O=C(Nc1ccc(Cl)c(S(=O)(=O)N2CCCCC2)c1)c1ccco1 | - | - | - | - | ? | -
Cc1ccc(OCCC(=O)OCC(=O)c2ccc3c(c2)NC(=O)CO3)cc1 | - | - | - | - | - | -
CCOC(=O)c1c(OCCO)noc1N | - | - | - | - | - | -
CNc1nc(-c2ccccc2)nnc1C(F)(F)F | - | - | - | - | - | -
COc1cc(C)c(NC(=O)COc2ccc3c(c2)CCC3)cc1OC | 23µM | - | - | - | ? | -
Cc1ccc(C(=O)Nc2c(C)n(C)n(-c3ccccc3)c2=O)cc1S(=O)(=O)N1CCCCC1 | - | - | - | - | - | -
C=CCOc1cccc(C(=O)N2CCCC(Nc3ccc4c(c3)OCCO4)C2)c1 (centres undefined) | - | - | - | - | - | -
CC1CCc2ccccc2N1CC(=O)Nc1cccc(S(=O)(=O)N2CCCC2)c1 (centres undefined) | 16.4µM | - | - | - | 18.4µM | -
Nc1cc(S(=O)(=O)Nc2ccc(Br)cc2)ccc1Cl | ? | ? | - | - | ? | 11µM
O=C(OCC(=O)N1CCc2ccccc21)c1c2c(nc3ccccc13)CCCC2 | 16µM | - | - | ? | 23µM | -
Cc1ccsc1C(=O)Nc1ccccc1N1CCOCC1 | ? | - | - | ? | ? | -
CNC(C)C#Cc1c(-c2cc(OC)c(OC)c(OC)c2)noc1C (centres undefined) | ? | ? | - | ? | 15.8µM | -
C=C1C[C@]23CC[C@H]4C(CO)(CO)C[C@@H](O)C[C@@]4(C)[C@@H]2CC[C@H]1C3 | ? | . | . | . | -[9.04 µM] | .
Cc1ccc(N(O)C(C)(C)C)cc1 | 23.1µM | - | - | ? | 16.4µM | -
COc1ccc(Cl)cc1NC(=O)CSc1nc2c(oc3ccccc32)c(=O)n1Cc1ccco1 | ? | ? | - | - | ? | -
Cc1ccc(C(=O)Nc2sc3c(c2C(=O)O)CCC(C)C3)o1 (centres undefined) | ? | - | . | ? | 21µM | -

High-throughput results: PubChem BioAssay, National Center for Advancing Translational Sciences (NCATS)
